Common to all, as to assay: qHTS profiling for inhibitors of Plasmodium falciparum proliferation (AID 504749); further: nearly all actives have a fitted effect of over 60% in size
Settings in all cases: P. falciparum in erythrocytes, SYBR Green DNA, 72 h; series mostly up to 28.7 µM
(In general: Quantitative high-throughput screening tests each substance at several concentrations.)

The test system of assay [1] is CP260. In a few lines: (§1)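 In a 72 h erythrocytic culture (37 C, humidified, 5% CO2) at 2.5% hematocrit and 0.3% starting parasitemia, compounds were tested; SYBR Green I in detergent lysis buffer stained parasite DNA overnight.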
The subject of assay [2] is CP262. In a few lines: as §1
The test system of assay [3] is CP265. In a few lines: as §1
Assay [4] relates to CP266. In a few lines: as §1
For assay [5], the system named is CP268. The essentials: as §1
The test system of assay [6] is CP269. In a few lines: as §1
The subject of assay [7] is CP286. The essentials: as §1
Assay [8] has as its system CP291. In a few lines: as §1
Assay [9] concerns CP297. In a few lines: as §1
The subject of assay [10] is CP305. In a few lines: as §1
The subject of assay [11] is CP315. In a few lines: as §1
Assay [12] has as its system CP325. In a few lines: as §1
Assay [13] has as its system CP329. In a few lines:
as §1

The subject of assay [14] is CP335. In a few lines:
as §1

The subject of assay [15] is DFO2036. The essentials:
as §1

The subject of assay [16] is DIV14. In a few lines:
as §1

In assay [17] the test system is DIV17. The essentials: as §1
For assay [18], the system named is DIV30. The essentials:
as §1

Assay [19] relates to Dd2. The essentials: as §1
Assay [20] relates to ECU. The essentials:
as §1

Where “and” joins values, the source holds several entries; their conditions need not be identical. Identical values can stand only once. Records with an inconclusive call do not appear. More than one record can exist for a structure, and the calls need not agree. Calls of active or inactive are those of the source. The call rests on the fitted dose curve; in most records, active means well fitted inhibition curve with a large enough effect; inconclusive means small, poorly fitted or top-dose-only effect; inactive means flat fitted curve, though single readings scatter.
Potency means the concentration at half of the fitted maximal effect.

Regarding `CCC1(c2ccccc2)C(=O)NC(=O)NC1=O`, the Potency result in assay [1], in assay [2], in [3], in assay [4], in assay [5] and in assay [6] was “inactive” in each case. In addition, the Potency result in assay [7], in assay [8], in [9], in assay [10], in [11] and in assay [12] was “inactive” each time. The Potency result in [13], in [14], in assay [15], in [16], in assay [17] and in [18] was “inactive” throughout. Also, the Potency entry in assay [19] and in [20] was “inactive” in each case.
`CCC1(c2ccccc2)C(=O)NC(=O)N(C(=O)c2ccccc2)C1=O` (stereo not given): the Potency entry in assay [1], in assay [2], in assay [3], in [4], in assay [5] and in assay [6] was “inactive” each time. Further, the Potency result in assay [7], in [8], in assay [9], in assay [10], in [11] and in [12] was “inactive” in each case. Besides, the Potency entry in [13], in assay [14], in [15], in [16], in [18] and in assay [19] was “inactive” throughout. Besides, the Potency entry in assay [20] is “inactive”.
Take `FC(F)OC(F)(F)C(F)Cl` (stereo not given): the Potency result in [1], in [2], in [3], in assay [4], in [5] and in assay [6] was “inactive” throughout. In addition, the Potency entry in assay [7], in [8], in assay [9], in [10], in [11] and in [12] was “inactive” each time. The Potency entry in [13], in assay [14], in assay [15], in [16], in assay [17] and in [18] was “inactive” each time. In addition, the Potency result in assay [19] and in [20] was “inactive” in each case.
Consider `CC(C)(C)c1cc(O)ccc1O`, for which the Potency is 6.31 µM (active) in assay [1]; 12 µM (active) and inactive in [2]; 11.2 µM (active) and 12.6 µM (active) in assay [3]; 13.5 µM (active) in assay [6]; 3.98 µM (active) in assay [7]; 15.1 µM (active) in [8]. Also, the Potency in assay [9] is 12 µM (active); in [10], 13.5 µM (active); in [14] it was 5.36 µM (active); in [15], 8.91 µM (active); in assay [16], 6.01 µM (active) and 12 µM (active); in assay [17] it was 5.36 µM (active). Besides, the results for the Potency in [18], in assay [19] and in assay [20] were 9.53 µM (active), 4.47 µM (active) and 7.94 µM (active), respectively. Further, the Potency result in [4], in assay [11] and in [13] was “inactive” each time.
As to `C=CCN(C1=NCCN1)c1c(Cl)cccc1Cl`, the Potency entry in assay [1], in assay [2], in assay [3], in assay [4], in assay [5] and in assay [6] was “inactive” in each case. Further, the Potency entry in [7], in assay [9], in assay [10], in assay [11], in assay [12] and in assay [13] was “inactive” in each case. Besides, the Potency result in assay [14], in [15], in assay [16], in [17], in assay [18] and in assay [19] was “inactive” each time. In assay [20], the Potency entry is “inactive”.
As to `C[C@H]1CC[C@@H]2[C@@H](C)[C@H]3[C@H](C[C@H]4[C@@H]5CC=C6CC(O[C@@H]7O[C@H](CO)[C@H](O)[C@H](O[C@@H]8O[C@H](CO)[C@@H](O)[C@H](O)[C@H]8O)[C@H]7O[C@H]7O[C@@H](C)[C@H](O)[C@@H](O)[C@H]7O)CC[C@]6(C)[C@H]5CC[C@]34C)N2C1` (stereo not given in full), the Potency result in [1], in assay [2], in assay [3], in assay [4], in [5] and in [6] was “inactive” each time. Also, the Potency entry in [7], in assay [8], in assay [9], in [10], in assay [11] and in assay [12] was “inactive” each time. Moreover, the Potency result in assay [13], in [14], in [15], in [16], in [17] and in [18] was “inactive” each time. In addition, the Potency result in [19] and in assay [20] was “inactive” each time.
With `S=C(S)N1CCNCC1`, the Potency result in assay [2], in [3], in assay [4], in [5], in [6] and in assay [7] was “inactive” each time. The Potency result in assay [8], in assay [9], in [10], in assay [11], in [12] and in assay [13] was “inactive” throughout. For the same compound, the Potency result in assay [14], in [15], in assay [16], in [17], in [18] and in [19] was “inactive” throughout. Moreover, the Potency result in assay [20] is “inactive”.
For `F/C(COc1ccc2c(c1)[nH]c1ccccc12)=C1/CN2CCC1CC2`, the Potency in [1] is 5.62 µM (active); in assay [3], 8.91 µM (active); in assay [7], 7.08 µM (active); in assay [15], 11.2 µM (active); in assay [16], 4.26 µM (active); in assay [17], 6.75 µM (active). Also, the Potency in assay [18] is 10.7 µM (active); in [19], 5.62 µM (active). Moreover, the Potency entry in [2] and in [12] was “inactive” throughout.
As for `O=C(CS(=O)C(c1ccccc1)c1ccccc1)NO` (stereo not given), the Potency result in assay [2], in assay [3], in assay [4], in [5], in assay [6] and in [7] was “inactive” throughout. Besides, the Potency entry in assay [8], in [9], in assay [10], in assay [11], in assay [12] and in assay [13] was “inactive” in each case. In addition, the Potency entry in assay [14], in [15], in assay [16], in assay [17], in assay [18] and in assay [19] was “inactive” throughout. Further, in [20], the Potency entry is “inactive”.
Consider `CCC(C)(S(=O)(=O)CC)S(=O)(=O)CC`, for which the Potency entry in [2], in assay [3], in [4], in assay [5], in assay [6] and in assay [7] was “inactive” throughout. For the same compound, the Potency result in assay [8], in assay [9], in assay [10], in [11], in assay [12] and in [13] was “inactive” in each case. For the same compound, the Potency result in assay [14], in assay [15], in assay [16], in assay [17], in assay [18] and in assay [19] was “inactive” throughout. The Potency result in [20] is “inactive”.
With `CCC1(c2ccccc2)C(=O)NC(=O)N(C)C1=O` (stereo not given), the Potency result in assay [2], in assay [4], in assay [5], in assay [7], in assay [8] and in assay [9] was “inactive” in each case. In addition, the Potency result in assay [11], in assay [12], in assay [13], in assay [15], in [18] and in assay [19] was “inactive” in each case.
Regarding `C[CH2][Hg][S]c1ccccc1C(=O)O`, the Potency in [1] was 1 µM (active); in assay [3] it was 1.41 µM (active); in assay [4], 4.26 µM (active); in assay [5] it was 3.79 µM (active); in assay [6], 1.69 µM (active); in assay [7], 1.41 µM (active). Besides, the Potency is 3.79 µM (active) in assay [8]; 1.69 µM (active) in assay [9]; 3.79 µM (active) in assay [10]; 4.26 µM (active) in assay [11]; 1.69 µM (active) in assay [12]; 1.69 µM (active) in assay [13]. The Potency was 1.35 µM (active) in assay [14]; 2 µM (active) in assay [15]; 1.9 µM (active) in assay [16]; 1.51 µM (active) in assay [17]; 4.26 µM (active) in assay [18]; 2.24 µM (active) in assay [19]. The Potency in assay [20] was 3.16 µM (active).
Take `CCCN1CCCC2Cc3[nH]ncc3CC21` (stereo not given): the Potency entry in [1], in [3], in assay [7], in [15], in [19] and in assay [20] was “inactive” throughout.

For the origin of these results see PubChem BioAssay (NCATS).
